# Experimental data: PubChem BioAssay AID2451 (National Center for Advancing Translational Sciences (NCATS), 2010)
# Out of some 290,000 compounds screened, about 2,100 (0.72%) were called active. Another 4% or so got no clear call; they are omitted. Calls follow the shape of the dose curve; as a rule, active = well fitted inhibition curve with a large enough effect; inconclusive = small, poorly fitted or top-dose-only effect, or effect the other way; inactive = flat fitted curve, though single readings scatter. The list comes from a sample in which actives are over-represented; it also holds similar structures and randomly drawn compounds. Entries that show only a call come without a potency.
# Biological target: Fructose-bisphosphate aldolase (Giardia intestinalis (strain ATCC 50803 / WB clone C6)) (UniProt A8B2U2)
# Experiment: qHTS Assay for Inhibitors of Fructose-1,6-bisphosphate Aldolase from Giardia Lamblia; also: nearly all actives have a fitted effect of over 55% in size
# Details: purified Giardia FBPA; series mostly up to 59.6 µM
# Source text: Assay Provider: Osnat Herzberg, University of Maryland
# The objective of this project is to obtain compounds that inhibit Giardia lamblia growth. G. lamblia is a human pathogen which afflicts impoverished nations; it is the most common cause of outbreaks of diarrhea in the United States. During the course of our study of potential drug targets in Giardia, we have identified the Class II (Zn2+ functions in electrophilic catalysis) fructose-1,6-bisphosphate aldolase (FBPA) as an excellent candidate for drug targeting. FBPA is a key glycolytic pathway enzyme, essential for G. lamblia survival. The human FBPA belongs to the Class I aldolases, which have a different substrate binding site structure and a radically different catalytic mechanism (employing a lysine-Schiff base intermediate). Therefore, affinity-based or mechanism-based inhibitors of the Giardia FBPA are expected not to interfere with the catalytic function of the human FBPA.
# A glyceraldehyde-3-phosphate dehydrogenase/triose phosphate isomerase/NAD/arsenate coupled assay was adapted to the 1536-well HTP format for use in the primary screen. This was done by coupling it to a diaphorase/resazurin/resorufin reaction that can be monitored by fluorescence (excitation, 544 nm; emission, 590 nm). Compounds identified in this screen will be further evaluated by coupling the glycerol-3-phosphate/triose phosphate isomerase/NADH assay to a phenazine methosulfate/tetranitroblue tetrazolium color reaction. False positives due to the dehydrogenases and diaphorase inhibition will be eliminated, and selectivity assay will triage inhibitors of mammalian triose phosphate isomerase and the Class I FBPA. G. lamblia FBPA inhibitors identified by the in vitro analyses will be examined for growth inhibition of Giardia trophozoites, and for cytotoxicity in human cells.
# Step,Parameter,Value,Description
# 1,Enzyme reagent,2 uL,40 nM FBPA
# 2,Compound,23 nL,3.68 nM-57.5 uM final concentration
# 3,Time,10 min,RT Incubation
# 4,Substrate/detection Reagent,2 uL,Substrate + enzyme coupling system + AmpLite Red kit
# 5,Time,20 min,RT Incubation
# 6,Detector,525 nm/598 nm (Fluorescence),ViewLux Fluorescence Read (Read 1)
# 1,Medium-binding black solid-bottom Kalypsys plates. FRD or Kalypsys dispenser, 2 uL of FBPA enzyme. Bottle kept at 4C.
# 2,Compound Library (10 mM ,1:5 dilution). Pin-transferred for a [final] range of 3.68 nM-57.5 uM.
# 4,FRD or Kalypsys dispenser, 2 uL of reaction mixture. Bottle kept at 4C and covered in foil to protect from light.
# 6,ViewLux Protocol 1194; Excitation filter wheel A (525/20 Pol; BODIPY TMR FP), Emission filter wheel B (598/25 S; BODIPY TMR FP S).
# Keywords: Fructose-bisphosphate aldolase, FBPA , Giardia lamblia , Giardia, HTS, Inhibitors
# Potency is read from the fitted curve at half-maximal effect.
# Chain of Fructose-bisphosphate aldolase (Giardia intestinalis (strain ATCC 50803 / WB clone C6)) (A8B2U2 whole entry, looked up): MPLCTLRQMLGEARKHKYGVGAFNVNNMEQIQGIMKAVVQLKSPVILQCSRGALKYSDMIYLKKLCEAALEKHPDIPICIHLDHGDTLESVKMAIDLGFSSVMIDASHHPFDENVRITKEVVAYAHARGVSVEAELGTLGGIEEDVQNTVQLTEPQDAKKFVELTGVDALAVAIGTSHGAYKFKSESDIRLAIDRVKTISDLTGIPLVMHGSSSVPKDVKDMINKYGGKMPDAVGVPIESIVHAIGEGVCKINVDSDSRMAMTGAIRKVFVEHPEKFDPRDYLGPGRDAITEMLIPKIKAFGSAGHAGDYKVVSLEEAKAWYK
row,Structure (SMILES),Potency
1,CN(C)C(=O)CSc1n[nH]c(-c2ccco2)n1,15.8 µM (active)
2,O=C(Nc1ccncc1)Nc1ccc(F)cc1,inactive
3,CC(C)NC(=O)C(=O)N/N=C/c1ccco1,inactive
4,N#CC1=C(N)Oc2[nH]c(=S)[nH]c(=O)c2C12C(=O)Nc1ccccc12 (configuration not stated),6.29 µM (active)
5,CCN1C(=S)N[C@@H](c2cccc(C(F)(F)F)c2)C(C(=O)OC)=C1C,inactive
6,COc1ccc(CNc2nc3c(c(=O)[nH]c(=O)n3C)n2Cc2ccccc2)cc1,inactive
7,CCOC(=O)c1cc(Sc2ccccc2N)cc(C(=O)OCC)n1,inactive
8,N#CC1=C(N)Oc2n[nH]c(CSc3ccccc3)c2C12C(=O)Nc1ccccc12 (configuration not stated),inactive
9,Cc1ccnc(NS(=O)(=O)c2ccc(NC(=O)c3ccc(S(=O)(=O)N4CCOCC4)cc3)cc2)n1,inactive
10,O=C(Nc1cccnc1Cl)c1cc(-c2ccccc2O)on1,inactive
11,CCCCc1cc(=O)oc2c(C)c(OCC(=O)N3CCC(C(N)=O)CC3)ccc12,inactive
12,Cc1ccc(C(=O)O/N=C(\N)c2ccccn2)cc1Cl,inactive
13,CC(C)CN(Cc1c(O)ccc2c(=O)c(-c3ccccc3)coc12)CC(C)C,inactive
14,CN(C)CCN(C(=O)C1=COCCO1)c1nc2ccc(Cl)cc2s1,inactive
15,O=C(O)Cn1c(Cc2ccccc2)nc2ccccc21,28.2 µM (active)
16,O=C(Nc1nnc(-c2ccco2)o1)c1ccc(S(=O)(=O)N2CCOCC2)cc1,17.7 µM (active)
17,CC(=O)N[C@@H](C)C(=O)N1CCC(n2nccc2NC(=O)CCCc2ccccc2)CC1,inactive
18,COc1ccc2c(c1)C(=C(C#N)C#N)C(=O)N2CCc1ccccc1,2.51 µM (active)
19,COC(=O)[C@@H]1C[C@@]2(O)[C@H](O)[C@H](O)[C@H](O)C[C@H]2N1CC1CCCCC1,inactive
20,CC1CCCN(S(=O)(=O)c2ccc(C(=O)Nc3nnc(-c4ccncc4)o3)cc2)C1 (configuration not stated),7.06 µM (active)
21,Cc1cccc2c(CCN)c[nH]c12,inactive
22,CNC(=S)NNC(=O)c1cccn(Cc2ccccc2)c1=O,inactive
23,O=C(Nc1ccccc1Cl)Nc1cccc2cccnc12,inactive

row,Structure (SMILES),Potency
1,C=CCNC(=S)/N=c1/ccccn1Cc1ccccc1,14.1 µM (active)
2,O=C(CCC(=O)n1ncc2ccccc21)NCc1ccccc1Cl,inactive
3,Cc1ccc(Cl)c(OCC(=O)N2CCc3ccccc3C2)c1,inactive
4,CCCCC(CC)CNCc1cccn1CCN1CCOCC1 (configuration not stated),inactive
5,CCOc1ccc(-n2c(SCC(=O)Nc3cc(C(=O)O)ccc3Cl)nc3ccccc3c2=O)cc1,inactive
6,O=[N+]([O-])c1ccc(Sc2n[nH]c(-c3ccco3)n2)nc1,inactive
7,C=CCSc1nc2c(c(=O)[nH]c(=O)n2C)n1Cc1ccccc1,inactive
8,Cc1cccc(NC(=S)N2CCC(c3nc4ccccc4s3)CC2)c1,inactive
9,COc1ccc(C(=O)Nc2ccc(C3(C#N)CCCC3)cc2)cc1OC,inactive
10,COc1ccc(/C=C/C(=O)NC(=S)NN2CCCCC2c2cccnc2)cc1 (configuration not stated),inactive
11,CCOc1ccccc1/C=N/NC(=O)CNC(=O)COc1ccccc1,17.7 µM (active)
12,CCN(CC)S(=O)(=O)c1ccc(-c2cn3ccc(C)cc3n2)cc1,inactive
13,COc1cc(Cl)ccc1OCc1cc(C(=O)N2CC[C@@H]3CCCC[C@H]3C2)no1,inactive
14,O=C(CN1CCN(Cc2ccccc2)CC1)Nc1ccc(F)c(F)c1,20 µM (active)
15,CC(=O)c1ccc(NC(=O)CCc2nnc3ccc(NCc4ccco4)nn23)cc1,inactive
16,CCOc1ccccc1NC(=O)C1CCCN(S(=O)(=O)c2ccccc2)C1 (configuration not stated),inactive
17,CC(C)(C)c1ccc(CN2C(=O)c3ccccc3S2(=O)=O)cc1,inactive
18,COc1ccc(-n2ncc3c(SCC(=O)NNC(C)=O)ncnc32)cc1,inactive
19,O=c1[nH]c2ccccc2n2c(-c3ccccc3)nnc12,0.998 µM (active)
20,O=C(N/N=C/c1ccco1)c1ccc(C(=O)N/N=C/c2ccco2)o1,inactive
21,O=C(Cc1c[nH]c2ccccc12)OCCOC(=O)Cc1c[nH]c2ccccc12,inactive
22,CCN(CC)c1ccc(/C=N/Nc2nc(C)cc(=O)[nH]2)cc1,inactive
23,Cc1cnc(NC(=O)c2ccc(Cl)nc2)s1,inactive

row,Structure (SMILES),Potency
1,COc1c(O)c2c(=O)cc(OC)c3c4c(OC)cc(=O)c5c(O)c(OC)c6c(c(c1C[C@@](C)(O)[C@H]6C(C)=O)c23)c54,inactive
2,Cc1ccc(CC2CC(=O)N(c3cc(C)ccc3C)C2=O)cc1 (configuration not stated),inactive
3,COc1cccc(OC)c1C(=O)Nc1ccc2c(c1)n(C)c(=O)n2C,inactive
4,CCN(CC)c1ccc2oc(=O)c(C)nc2c1,2.51 µM (active)
5,O=[N+]([O-])c1ccc2c(c1)Nc1nc3ccccc3nc1N2,inactive
6,O=C(CN1C(=O)c2ccccc2C1=O)NCc1ccc(C(=O)O)cc1,inactive
7,Cc1cc(C)c(NC(=O)CN2CCCCCC2)c(C)c1,inactive
8,CCNc1c(NS(=O)(=O)c2ccc(C3CCCCC3)cc2)c(=O)oc2ccccc12,inactive
9,Cc1cccc(C(=O)Nc2ccc(Oc3cnccn3)cc2)c1,inactive
10,CCCCc1nc(NCc2ccccc2)c(C#N)c2c1CCCC2,inactive
11,CC(=O)N1CCC(C(=O)OCc2ccc(Cl)cc2)(c2ccccc2)CC1,inactive
12,Cc1cccc(C(=O)NCCCN2CCCC2=O)c1,inactive
13,O=C(Nc1ccc(N2CCOCC2)c(Cl)c1)c1ccc(S(=O)(=O)N2CCOCC2)cc1,inactive
14,CC(=O)Nc1cccc(Nc2nc(-c3cccs3)nc3ccccc23)c1,inactive
15,COc1ccc(Cl)cc1NC(=O)c1cccc(N2C(=O)C3CC=CCC3C2=O)c1 (configuration not stated),inactive
16,Cc1ccccc1NC(=O)C1CCCN(C(=O)NCc2ccccc2)C1 (configuration not stated),inactive
17,CN(C)CCCn1c(=O)n(Cc2ccccc2)c(=O)c2c3c(sc21)CCCCC3,inactive
18,Cc1csc(NC(=O)CN2CCCCCC2)n1,22.3 µM (active)
19,O=S(=O)(c1ccc(NC(=S)NN=C(C2CC2)C2CC2)cc1)N1CCOCC1,7.06 µM (active)
20,CCOc1ccccc1NC(=S)NC(=O)CCc1ccccc1,inactive
21,c1ccc(-c2ccc(OCCN3CCOCC3)cc2)cc1,inactive
22,CCc1nc(NCCO)c(C#N)c2c1CCCC2,inactive
23,O=C(NCc1ccccn1)c1cc(Br)ccc1Cl,inactive

row,Structure (SMILES),Potency
1,O=C(NC(=S)N1CCCCC1c1cccnc1)c1ccccc1 (configuration not stated),inactive
2,CC(C)(c1ccccc1)c1ccc(OCCN)cc1,inactive
3,Fc1ccc(-c2ccc(NCCN3CCOCC3)nn2)cc1,inactive
4,O=C(CSc1nc2ccc([N+](=O)[O-])cc2[nH]1)c1ccc(Cl)cc1,inactive
5,O=CN1CCN(C(=O)c2ccc(Br)o2)CC1,inactive
6,COc1cc2ccccc2cc1C(=O)Nc1nc(C)c(C(C)=O)s1,inactive
7,O=C1CCCN1CCCNC(=S)Nc1ccc(F)c(Cl)c1,14.1 µM (active)
8,CN1C(=O)c2cccc3c(N)ccc(c23)C1=O,inactive
9,O=C(c1cc(COc2ccc(F)cc2F)on1)N1CCOCC1,inactive
10,O=c1c(O)c(Br)ccc2c(Br)c(O)c(O)c(O)c12,11.2 µM (active)
11,Cc1cccc([C@@H]2[C@@H]3C(=O)N(C)C(=O)[C@@H]3[C@@H]3C(=O)Nc4ccccc4C(=O)N23)c1,inactive
12,CC(C)Nc1ccc(-n2nc3ccccc3[n+]2[O-])cc1,inactive
13,O=[N+]([O-])c1cc([N+](=O)[O-])c2cccnc2c1O,15.8 µM (active)
14,COc1ccc(C2CC(c3ccc([N+](=O)[O-])cc3)=NN2C(C)=O)cc1 (configuration not stated),inactive
15,CSCc1nnc(NC(=O)c2ccc(S(=O)(=O)N3CCCCC3C)cc2)o1 (configuration not stated),inactive
16,COCCN(CCOC)C(=S)Nc1ccccc1Cl,inactive
17,Cc1cc(C)n2nc(C(=O)NC(C)(C)C)nc2n1,inactive
18,CCOCCOC(=O)C(C)Oc1ccc(Oc2ncc(C(F)(F)F)cc2Cl)cc1 (configuration not stated),inactive
19,CN1C2C=C(N(C(=O)c3ccc(Cl)cc3)c3ccccc3)CC1CC2 (configuration not stated),inactive
20,Cc1cnc(NC(=O)CSc2c(Cl)cccc2Cl)s1,inactive
21,Cc1cc(N=Nc2ccc3ccccc3c2)ccc1O,inactive
22,COc1ccc(CNC(=O)c2ccc(Br)s2)cc1OC,inactive
23,Cn1nccc1C(=O)N1CCCC(C(=O)c2ccc(Oc3ccccc3)cc2)C1 (configuration not stated),inactive

row,Structure (SMILES),Potency
1,Cc1nnc(N/N=C/c2ccccn2)[nH]c1=O,1.99 µM (active)
2,COc1ccc(NC(=O)c2nc(-n3nc(C)cc3C)ccc2Cl)cc1Cl,inactive
3,Cc1cccc([C@@H]2[C@@H]3C(=O)N(Cc4ccccc4)C(=O)[C@@H]3[C@]3(C)C(=O)N(c4ccc(Br)cc4)C(=O)N23)c1,inactive
4,O=C(NC(=S)Nc1ccc(S(=O)(=O)N2CCOCC2)cc1)c1ccccc1[N+](=O)[O-],inactive
5,Cc1cc(OCCN2CCCC2)ccc1C(C)C,inactive
6,O=S(=O)(Nc1ccccc1Cl)c1cccc2nsnc12,inactive
7,C=CCn1c(SCc2ccccc2)nc2c1c(=O)[nH]c(=O)n2C,inactive
8,COc1ccc2oc(=O)c(C(=O)NCc3ccccn3)cc2c1,inactive
9,CCCN1CCN(CCCNC(=O)CN2C(=O)COc3ccccc32)CC1,inactive
10,O=C(CSc1cccc[n+]1[O-])c1ccc(-c2ccccc2)cc1,17.7 µM (active)
11,CCN1C(=O)c2cccc3c(N)ccc1c23,0.354 µM (active)
12,CCOC(=O)c1cc2cc3ccccc3cc2oc1=O,inactive
13,COc1ccc(Nc2ncnc3ccc(Br)cc23)c(OC)c1,inactive
14,NS(=O)(=O)c1ccccc1NC(=O)c1c(O)c2ccccc2[nH]c1=O,inactive
15,O=C(O)CCCn1cc(NC(=O)COc2cccc(Cl)c2)cn1,inactive
16,Cc1nn(-c2ccccc2)c(Cl)c1/C=C/C(=O)c1ccc(O)cc1,inactive
17,Oc1[nH]c2ccc(Br)cc2c1N=Nc1nn[nH]n1,15.8 µM (active)
18,O=C(CN1CCCCCC1)Nc1c(Cl)cc(Cl)cc1Cl,inactive
19,Cc1ccc(NC2(C#N)C(=O)Nc3ccccc32)cc1 (configuration not stated),inactive
20,CCOC(=O)C1CCN(C(=O)COc2cccc3ccccc23)CC1,inactive
